Screening results as filed in PubChem.
Hits are enriched below; roughly 2.4% of the tested compounds scored in any of these assays.
D2 ag-1: D2 dopamine receptor (human) agonism | AID 485358 | HEK293 T-REx D2 cells, calcium flux agonist mode | activation, % at 2 µM | P14416 | 340,000 tested, 0.53% active;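 active = activation over 3 SD above normal in the single-dose calcium agonist read, cut at about 30% in these data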; also: 0% is about no effect
Target sequence (P14416 whole entry, looked up): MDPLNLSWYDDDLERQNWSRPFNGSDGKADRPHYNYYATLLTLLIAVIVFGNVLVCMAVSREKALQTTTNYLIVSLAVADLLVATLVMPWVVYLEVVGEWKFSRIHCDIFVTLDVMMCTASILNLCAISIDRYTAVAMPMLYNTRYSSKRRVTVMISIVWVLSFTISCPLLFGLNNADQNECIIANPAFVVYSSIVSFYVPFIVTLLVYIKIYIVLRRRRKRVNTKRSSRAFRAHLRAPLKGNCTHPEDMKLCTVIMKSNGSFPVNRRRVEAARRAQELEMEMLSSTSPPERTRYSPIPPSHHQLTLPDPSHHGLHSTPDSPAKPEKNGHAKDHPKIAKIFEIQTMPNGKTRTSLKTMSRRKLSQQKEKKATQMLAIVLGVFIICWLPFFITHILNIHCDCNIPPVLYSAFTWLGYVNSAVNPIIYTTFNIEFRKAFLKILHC
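Agonism scored from kinetic calcium signal (1 read/sec, 180 s) following compound pin transfer, after a 10 s baseline. Cells: HEK293 Trex line expressing inducible D2 receptor coupled to calcium, dye-loaded after overnight culture at 30 C.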
D2 ag-2: agonists of human D2 dopamine receptor (beta-arrestin); P14416; 360,000 tested, 0.084% active; DiscoveRx PathHunter D2 beta-arrestin, luminescence, 90 min; 100% = 57 uM dopamine signal; activation, % (no concentration beside the values); in the data active = activation above about 40%; inconclusive = between about 15% and that limit
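Agonist mode: compounds alone added to overnight-plated D2 PathHunter cells for 90 min at 37 C, with 57 uM final dopamine (EC100) defining full response. Beta-arrestin recruitment detected by chemiluminescent reagent, read after 1 h at ambient temperature.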
D2 PAM-1: positive allosteric modulators of human D2 dopamine receptor; P14416; DiscoveRx D2 beta-arrestin cells, luminescence, 90 min; 100% = 57 uM dopamine signal; potentiation, % (concentration not given with the values); 360,000 tested, 0.23% active; AID 624464; in the data active = potentiation above about 50%; inconclusive = mostly about 30% to 49%
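PathHunter D2 cells, attached overnight at 37 deg C, received compound in DMSO plus dopamine at EC20 (50 nM final) for 90 min at 37 deg C. Beta-arrestin recruitment was read as luminescence after 1 h with detection reagent at ambient temperature.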
D2 PAM-2: positive allosteric modulators of human D2 dopamine receptor. P14416. HEK293 T-REx D2, calcium flux, EC20 dopamine potentiation. potentiation, % at 10 µM. 340,000 tested, 0.34% active. AID 485347;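 active = potentiation over 3 SD above the plate norm, cut at about 30% in these data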; also: 0% is about no effect
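Primary screen. Calcium kinetics in induced HEK293 T-REx D2 cells: compound pre-addition 180 s, EC20 dopamine, 180 s more.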
D2 antagonist: antagonizes the human D2 dopamine receptor; AID 485344; inhibition, % at 10 µM; P14416; HEK293 TREx D2 cells, calcium flux, dopamine EC80; 340,000 tested, 2% active; in the data active = inhibition above about 30%; inactive = below that, where a call was filed; also: 0% is about no effect
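Dopamine at EC80 is the agonist stimulus; test compounds precede it by 180 s. Calcium flux read kinetically in a force-coupled, inducible HEK293 T-REx D2 cell line.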
An asterisk follows results filed as active; ? = inconclusive; . = no result given.

SMILES	D2 ag-1	D2 ag-2	D2 PAM-1	D2 PAM-2	D2 antagonist
Cc1ccccc1N1CCN(CCC(=O)Nc2ccc(F)cc2)CC1	1	1	-74	-20	78*
CN(C)c1ccc(O)c2c1CC1CC3[C@@H](N(C)C)C(=O)C(C(N)=O)C(=O)[C@]3(O)C(=O)C1C2=O (stereo not given in full)	.	?	61*	.	.
Cn1c(CO)cnc1-c1ccccc1	1	3	-5	-5	-13
Cc1ccc(-c2noc(CCC(=O)NCCCN3CCN(c4cccc(Cl)c4)CC3)n2)cc1	0	-5	-44	8	-18
Cc1ccc(/C=N/NC(=O)c2cccs2)cc1[N+](=O)[O-]	-1	-1	-14	-1	35*
O=C(Nc1ccc(S(=O)(=O)N(Cc2ccccc2)c2ccccc2)cc1)c1ccc([N+](=O)[O-])cc1	3	.	.	15	.
O=C(Nc1ccc(Cl)c(-c2nc3cc(Cl)ccc3o2)c1)c1cc([N+](=O)[O-])ccc1N1CCOCC1	-1	.	.	.	.
O=C(CC1SC(N2CCOCC2)=NC1=O)Nc1ccccc1Cl (stereo not given)	-1	0	-7	-25	40*
COc1cccc(NC(=O)/C=C/c2ccc(S(=O)(=O)N3CCOCC3)cc2)c1	0	-2	-4	-21	47*
COc1cc(C2c3c(-c4ccccc4)n[nH]c3C(=O)N2c2ccccc2)ccc1O (stereo not given)	0	3	52*	25	-5
Clc1cccc(-c2ccc(CNCCCN3CCOCC3)o2)c1	-1	-3	-20	-21	92*
O=c1c2ccccc2nc2n1CC/C2=C/N1CCN(c2cccc(C(F)(F)F)c2)CC1	0	1	-19	-12	48*
Cc1ccc(Cl)cc1N1CCN(C(=O)c2cnc(N3CCOCC3)c3ccccc23)CC1	0	.	.	.	.
O=C1C(=O)c2c(ccc3ccccc23)-c2ccccc21	.	?	59*	.	.
Clc1cccc(-c2nn3c(Cn4cnc5ccccc54)nnc3s2)c1	3	-3	-5	13	34*
CC(=O)N(C)c1ccc(OCC(O)Cn2c(C)nc3ccccc32)cc1 (stereo not given)	0	-5	-7	31*	22
O=C(COC(=O)/C=C/c1cccs1)Nc1ccc(Cl)cc1F	.	-2	-12	.	.
O=C(/C=C/c1ccccc1)N(c1ccccn1)C1CCCCC1	34*	13	8	-8	21
O=C(c1ccc(F)cc1)C1CCN(Cc2cn[nH]c2-c2ccc(F)cc2)CC1	1	-3	-26	-25	94*
O=C(NCc1cccnc1)c1cc(C(=O)NCc2cccnc2)cc([N+](=O)[O-])c1	.	-1	-3	.	.
COc1ccc(NC(=O)CSc2nnc3ccc(-c4ccccn4)nn23)cc1OC	0	-5	-18	-10	30*
CCOc1ccc(NC(=O)C2CCN(S(=O)(=O)c3cccs3)CC2)cc1	-2	5	11	32*	-1
CCOC(=O)C1(CC2CC2)CCN(Cc2ccc(C(=O)OC)cc2)CC1	0	-2	-14	-23	72*
CC(=O)Nc1ccc(S(=O)(=O)NCC2CCC(C(=O)NCCN(CC(C)C)CC(C)C)CC2)cc1 (stereo not given)	0	.	.	-18	.
Cc1ccc(NC(=O)CN(C)C(=O)c2cccc(S(=O)(=O)NCc3cccs3)c2)cc1	0	4	-6	-19	-22
SMILES	D2 ag-1	D2 ag-2	D2 PAM-1	D2 PAM-2	D2 antagonist
Cc1sc(NC(=O)CSc2nc(N)n(CC(=O)c3ccccc3)n2)c(C#N)c1C	33*	2	5	-24	-22
CCOc1ccc2[nH]c(=O)c(CN(CCO)Cc3nnnn3CCc3ccccc3)cc2c1	0	-4	-9	-7	39*
Cn1c(=O)c2cc(S(=O)(=O)NCCC(=O)N3CC=C(c4ccccc4)CC3)ccc2n(C)c1=O	3	-2	-11	-20	3
CCN(C(=O)COC(=O)/C(C#N)=C/c1ccc(OC)cc1)C1CCS(=O)(=O)C1 (stereo not given)	0	-3	2	-16	36*
COc1ccc([N+](=O)[O-])cc1/C=N/NC(=O)/C(=C\c1cccs1)NC(=O)c1ccccc1	0	-3	-12	-26	43*
COc1ccc(Br)cc1CNC(=O)CN1C(=O)CCCc2ccccc21	0	.	.	-20	.
CCc1noc(C)c1C(=O)NNC(=O)c1ccc(Br)cc1	0	-6	-2	-2	37*
Cc1oc(-c2ccccc2F)nc1CSCC(=O)NCCc1ccccc1	.	.	.	10	.
O=C(Cn1ccc(C(F)(F)F)n1)N=Nc1c(O)[nH]c2ccc(Br)cc12	1	-14	-6	42*	-10
COCCN1CC(O)=C(c2nc3ccccc3c(=O)[nH]2)C1=N	0	-1	-1	16	38*
Cc1ccc(/C(N)=N/OC(=O)c2cc(-c3ccccc3)nc3ccccc23)cc1	0	-4	-3	2	-4
Cc1ccc(NC(=O)c2c(C)oc3ccc(O)c(CN4CCCCCC4)c23)cc1	-1	.	.	9	.
Cc1ccc(NC(=O)CCC(=O)N2Cc3ccccc3Oc3ncccc32)cc1F	1	.	.	-12	.
C=CCn1c(C)nnc1SCC(=O)Nc1ccccc1C(=O)NC1CC1	0	-3	11	4	4
CCOc1ccc(NC(=O)c2cc(OC)nc3ccccc23)cc1	-1	-4	-11	-3	57*
CCOc1ccccc1CN1CCN(C/C=C/c2ccc(OC)cc2)CC1CCO (stereo not given)	4	-4	-7	-22	34*
O=C(N/N=C/c1ccccc1[N+](=O)[O-])c1cccs1	0	2	-2	-13	-19
O=C(CSC1=NCCN1)Nc1cccc(C(F)(F)F)c1	1	-2	-13	-21	75*
O=C(/C=C/c1ccc2c(c1)OCO2)NCCSCc1ccc(Cl)cc1	0	-3	13	-4	5
CN1CCN(C2Cc3cc(F)ccc3Sc3ccc(Cl)cc32)CC1 (stereo not given)	.	-4	-13	.	.
CCC(=O)N1CCc2cc(Br)cc(S(=O)(=O)N3CCCC(C(=O)NCc4ccc(C)cc4)C3)c21 (stereo not given)	.	.	.	17	.
COc1cc(OC)c(OC)cc1CN1CCN(c2ccccc2OC)CC1	0	1	-21	-15	70*
COc1ccc(-c2c(-c3cc(OC)cc(OC)c3)n(C)c3ccc(-c4cnc(N)nc4)cc23)cc1	.	-4	-4	.	.
C[C@H](CO)N1C[C@H](C)[C@H](CN(C)S(=O)(=O)c2ccc(F)cc2)OCc2cnnn2CCCC1=O	.	-8	-5	.	.
O=C(COC(=O)c1ccc(S(=O)(=O)NCc2ccco2)cc1)NCc1ccc(F)cc1	0	4	-1	64*	-11
COc1cc(-c2nnc(SCC(=O)Nc3cccc(C#N)c3)o2)cc(OC)c1OC	-1	.	.	7	.
Cc1ccc2c(c1)N(CC(=O)NCC1CCCO1)C(=O)C(C(C)C)O2 (stereo not given)	0	-1	-3	14	21
